Data on 14 molecules can be found in publication PMC12136788.

Where a chain is given by its changes, count along the chain named. Over roughly 24,000 sequences, “enrichment r” has its median near 0.99; the highest 2% begin near 3.7. The sample as a whole holds a higher share of the highest values than the screen did.

Sequences and labels used below:
B1: chrX:71482573:71482574:-_ENSMUSG00000031328_ENSMUST00000144429|mus_hu|FALSE|FALSE (ssRNA)
RNA: GGGAGUUCUACAGUCCGACGAUCCUGCCACUGAGAAAGGGCUCUUAGGGAUGGGAUCCCCUCCAUAAGUGACAUUGACGCCUACUGGACCCUGCUGGACAGGCGUGUACUUGACUGUGUAGGUGUUGUCAUGGUGGUCGAUGACAACAGAGGAUUGAGCAUCA
B2: chr6:38652254:38652255:-_ENSG00000124767_ENST00000373365|hu_hu|hu_hu_hu_mus_False|18_28 (ssRNA)
RNA: GGGAGUUCUACAGUCCGACGAUCCGAGAACUUCAUAGCAGGGAAGUCAAGCUUCUGCAGGAGGGUCAGUCCAAGAACCCUCGUAUAAAAAUCCAGGGACUUCUUAGGAUCCUUCACUCGUAGCAUGGUUUGCUGCAGUAGAAACAACAGAGGAUUGAGCAUCA
B3: chr18:67804014:67804015:+_ENSMUSG00000024537_ENSMUST00000025418|mus_hu|FALSE|FALSE (ssRNA)
RNA: GGGAGUUCUACAGUCCGACGAUCACAAUCGGUAUAGAAGUAACCAAUCUUAGACAUAUUCAGUGUAGAAAUAAUCAGAUCCAUUGCAAGCUGGCCAACAUUUCCAACAGAUACUGCUGGCCUGAAGAUGGGAGUGGAGAGGGACAACAGAGGAUUGAGCAUCA
B4: 58380664_58380784_167_CDS_ENSMUSG00000075700_ENSMUST00000107924|mouse|control|control (ssRNA)
RNA: GGGAGUUCUACAGUCCGACGAUCCUUGAGCAGCGGCCCGGUGGCGUACUGCAUCUUUAAUCUCUUGCUGGGCACGCCGCCCAGGUUGGCAGAGGCCUCGCUGCGGACCACCGCCGACGCCGCCACCAGCAGAAGCAGCAGGAGCAACAGAGGAUUGAGCAUCA
B5: 5649169_5649289_955_CDS_ENSG00000160633_ENST00000592224|human|control|control (ssRNA)
RNA: GGGAGUUCUACAGUCCGACGAUCACAGUCCGUCCUCUCGCCAUCGCCUGGCUGCUCCGCGGGCUCCCUUUUCACUACCGCUAACAGGCUGUCUGCCUUGCUCGACUGAGCGUGUGCUGUUGACUCGCUGGCCAAAUCUAAAUCCAACAGAGGAUUGAGCAUCA
B6: chr14:53325254:53325255:-_ENSG00000073712_ENST00000341590|hu_hu|FALSE|FALSE (ssRNA)
RNA: GGGAGUUCUACAGUCCGACGAUCAACCACUUUGCAAUCUACUUCAGUACAAAUGAAGGACAAUCGUACUUCAUCUGCAAACUCUACGGUGACCAUUUUGAUUUCCCAGUUGACAUUCCACUGUUUCAUGUUGCUGAAACGCCACAACAGAGGAUUGAGCAUCA
B7: 93044292_93044412_1315_3pUTR_ENSMUSG00000027217_ENSMUST00000111265|mouse|control|control (ssRNA)
RNA: GGGAGUUCUACAGUCCGACGAUCAGGAACAGCUGGUCCCAGGCCAGCCCUAGGUCCUUGUAGAGCCCAUGCCCCUUGCUUUAGAGCCUAGGUGAGGCCCCUUCAUGUCUGUCUUUUUUGUUUGUUUGUUUGUUUAUUUAAAAACAACAGAGGAUUGAGCAUCA
B8: chr1:235505951:235505952:+_ENSG00000152904_ENST00000391855|hu_mus|motif|central (ssRNA)
RNA: GGGAGUUCUACAGUCCGACGAUCUUUGUAGGCUUUAGCUUCAAGCUCUCUAAGAGUGUGUCGAGUGUAUGCAAAAGAACCGGCAUCCUCCAGGUACUGCACACAAUACUUUUUAAUAUCUAUAUUCUCUGUUCUCUGGCGCAGCAACAGAGGAUUGAGCAUCA
B9: 52190027_52197400_608_3pUTR_ENSMUSG00000020402_ENSMUST00000102758|mouse|control|control (ssRNA)
RNA: GGGAGUUCUACAGUCCGACGAUCGUUGAUGUGCUCCCUCUUGUACCCUGUCUUGAUUUUAGCAUUUUUUUUCCCAGUGUUCGGCGAGAAUGACGAAUCAAAGGUGAGCUUCAGUCCACGAGCAAGCUGGUCUUCCACAGUGAUCAACAGAGGAUUGAGCAUCA
B10: chr17:60770872:60770873:+_ENSG00000011028_ENST00000303375|hu_hu|hu_hu_hu_mus_True|68_78 (ssRNA)
RNA: GGGAGUUCUACAGUCCGACGAUCUCUUUAAAAAAAAAAAAAAAAAGACAAACAAUAAUAAUGGCACAUUUAAAAAAAGAACUACAAUAGAGGGUCCGCUUUGAGUUUUUGUUCACAUCGUCCUGCACUGGGACACGGGGACUGCAACAGAGGAUUGAGCAUCA
B11: chr17:60770872:60770873:+_ENSG00000011028_ENST00000303375|hu_hu|hu_hu_hu_mus_True|48_68 (ssRNA)
RNA: GGGAGUUCUACAGUCCGACGAUCUCUUUAAAAAAAAAAAAAAAAAGACAAACAAUAAUAGCACAUUAUUUAAAAAAAGAACUACAAAGAAAGGGCCGCUUUGAGUUUUUGUUCACAUCGUCCUGCACUGGGACACGGGGACUGCAACAGAGGAUUGAGCAUCA
B12: chr17:60770872:60770873:+_ENSG00000011028_ENST00000303375|hu_hu|hu_hu_hu_mus_True|68_88 (ssRNA)
RNA: B11 RNA with A47U, C48U, A49U, C52A, U55C, A87U, G88A, A89G, A91G, G94U
B13: 71650973_71651093_4703_CDS_ENSG00000075292_ENST00000264447|human|control|control (ssRNA)
RNA: GGGAGUUCUACAGUCCGACGAUCGUAAUCCAGUUUAGAAAGCUUGCCUUGCAGGGCUGAGAUCCUUCCACUGCCUCCUCUGGUAAGACUGCUCUGAGUAGGUUUGAAUUUACUGCUGCUUUCUGCCAAGCCUGACCUGGCACUCAACAGAGGAUUGAGCAUCA
B14: chr9:14812383:14812384:-_ENSMUSG00000031934_ENSMUST00000164273|mus_mus|mus_mus_mus_hu_True|38_108 (ssRNA)
RNA: GGGAGUUCUACAGUCCGACGAUCAUAGCUCAAGUAGAUACACGCUAACAGUAUAAUGAUGAGUGUCAGCAGGCGGCAGCUAAUGUACUUGAUGAUUAAAUGACUAGAAUUUUUCUUUGUCUUCAAGUACUGCUCCACAAUUGGCAACAGAGGAUUGAGCAUCA

The target in the test is T1, UNK ZnF1-3 (human, UniProt Q9C0B0 31-174).
T1 sequence: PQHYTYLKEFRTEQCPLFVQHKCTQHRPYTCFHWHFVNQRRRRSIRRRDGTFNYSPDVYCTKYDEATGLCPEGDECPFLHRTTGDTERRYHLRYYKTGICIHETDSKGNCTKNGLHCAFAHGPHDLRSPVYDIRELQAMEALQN
The test can be described thus: nsRBNS (natural sequence RNA bind-n-seq); RBNS binding buffer (assumed for nsRBNS): 25 mM Tris pH 7.5, 150 mM KCl, 3 mM MgCl2, 0.01% Triton X-100, 500 ug/ml BSA, 20 U/ml SUPERase-In, 4 C; UNK is unkempt and MSI1 is Musashi-1; names of the RNAs are library labels; protein concentration not given here; high values mean tight binding.
B1 displayed a binding signal of 0.8 enrichment R.
On to B2, for which the binding signal was determined as 0.508 enrichment R.
To B3 belongs 1.13 enrichment R; to B4, 0.563 enrichment R; to B5, 0.689 enrichment R.
B6: the binding signal is 0.398 enrichment R.
Consider B7, for which the binding signal was found to be 0.554 enrichment R.
B8 gave a binding signal of 1.14 enrichment R.
Turning to B9, the binding signal was 0.961 enrichment R.
The molecule B10 had a binding signal of 5.39 enrichment R.
With B11 the figure was 5.29 enrichment R; with B12, 6.65 enrichment R.
The molecule B13 showed a binding signal of 0.641 enrichment R.
As for B14, the binding signal came to 0.675 enrichment R.
